The values below come from PubChem BioAssay (NCI).

This assay in a line: NCI Yeast Anticancer Drug Screen. Data for the rad52 strain (AID 147).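 Further: 0% = growth of vehicle-treated control cultures.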 The conditions noted are these: S. cerevisiae rad52 mutant growth inhibition, hits give high values. As to the method: Growth inhibition of yeast strains with defined genetic alterations is measured as a screen for potential anti-cancer activity. Selected strains with alterations in DNA damage repair or cell cycle control were exposed to compounds and growth inhibition was measured relative to vehicle treated controls. The strain used in this assay is rad52

This is part of a sample that, as a whole, favours compounds with a hit. Of some 79,000 tested, about 15% had one in any assay. Values without a mark were called inactive. Calls of active or inactive are those of the source. No stated cut-off is given here; in the data, active means growth inhibition above about 70%; inactive means the rest.

As to `CCCCCCCCCCCCNC(C)=O`, the growth inhibition (at 1.2 µM) is -5%; the growth inhibition (at 3.7 µM) is -7%; the growth inhibition (at 11.0 µM) was -8%; the growth inhibition (at 33.0 µM) was -12%; the growth inhibition (at 100.0 µM) is 54%.

With `COc1cc2cc3c4cc(OC)c(OC)cc4cc[n+]3c(C)c2cc1OC`, the growth inhibition by setting is: (at 1.2 µM) -21%; (at 3.7 µM) -21%; (at 11.0 µM) -16%; (at 33.0 µM) -20%; (at 100.0 µM) -13%.

`Cc1cc(C(C)(C)C)c(OCCCN2CCOCC2)c(C(C)(C)C)c1`: the growth inhibition by setting is: (at 1.2 µM) -5%; (at 3.7 µM) -9%; (at 11.0 µM) -14%; (at 33.0 µM) -3%; (at 100.0 µM) 96% (active).

As to `O=C(NO)Nc1cc(Cl)cc(Cl)c1`, the growth inhibition reads like this: (at 1.2 µM) 7%; (at 3.7 µM) 39%; (at 11.0 µM) 99% (active); (at 33.0 µM) 99% (active); (at 100.0 µM) 97% (active).

For `CN(C)CCNC(=O)c1cccc2c1Oc1c(cccc1[N+](=O)[O-])O2`, the growth inhibition runs as follows: (at 1.2 µM) -20%; (at 3.7 µM) -21%; (at 11.0 µM) -12%; (at 33.0 µM) 59%; (at 100.0 µM) 93% (active).

As to `CC(O)=NC(Cc1ccc2ccccc2c1)C(O)=NC(Cc1ccc(Cl)cc1)C(O)=NC(Cc1c[nH]c2ccccc12)C(O)=NC(CO)C(O)=NC(Cc1ccc(O)cc1)C(O)=NC(CCCN=C(N)N)C(O)=NC(CC(C)C)C(O)=NC(CCCN=C(N)N)C(=O)N1CCCC1C(O)=NC(C)C(=N)O` (stereo not given), the growth inhibition (at 1.2 µM) is -7%; the growth inhibition (at 3.7 µM) is -8%; the growth inhibition (at 11.0 µM) is -4%; the growth inhibition (at 33.0 µM) was 4%; the growth inhibition (at 100.0 µM) is 16%.

As for `CC(NCCN(C)C)C1CCC2C3CCc4cc(O)ccc4C3CCC12C` (stereo not given), the growth inhibition is, setting by setting: (at 1.2 µM) 6%; (at 3.7 µM) 16%; (at 11.0 µM) 57%; (at 33.0 µM) 93% (active); (at 100.0 µM) 95% (active).

For `CCC(C)OC(=O)Nc1ccc(C)c(NC(=O)OC(C)CC)c1` (stereo not given), the growth inhibition was -1% (at 1.2 µM); -1% (at 3.7 µM); 3% (at 11.0 µM); 9% (at 33.0 µM); 96% (active) (at 100.0 µM).
